Screening data as filed in PubChem.
D2 ag-1: Beta-Arrestin HTS for Positive Allosteric Modulators of the Human D2 Dopamine Receptor: Agonists | activation, % (test concentration not listed) | 360,000 compounds, 0.084% hits | DiscoveRx PathHunter D2 beta-arrestin, luminescence, 90 min; 100% = 57 uM dopamine signal | D(2) dopamine receptor (Homo sapiens), P14416; in the data active = activation above about 40%; inconclusive = between about 15% and that limit
Target sequence (P14416 whole entry, looked up): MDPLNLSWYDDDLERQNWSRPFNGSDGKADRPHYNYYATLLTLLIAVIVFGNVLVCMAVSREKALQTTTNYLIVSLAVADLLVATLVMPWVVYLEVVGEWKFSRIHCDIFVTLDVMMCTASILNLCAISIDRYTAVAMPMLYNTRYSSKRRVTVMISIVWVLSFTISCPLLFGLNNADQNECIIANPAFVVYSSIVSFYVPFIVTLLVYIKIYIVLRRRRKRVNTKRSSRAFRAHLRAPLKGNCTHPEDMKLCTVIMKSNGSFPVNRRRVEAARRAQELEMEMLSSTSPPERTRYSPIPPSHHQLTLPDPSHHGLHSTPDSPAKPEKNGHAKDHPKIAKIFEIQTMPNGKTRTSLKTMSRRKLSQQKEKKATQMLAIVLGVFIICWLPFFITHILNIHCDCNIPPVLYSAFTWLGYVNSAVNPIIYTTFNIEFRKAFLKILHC
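Agonist mode: compounds alone added to overnight-plated D2 PathHunter cells for 90 min at 37 C, with 57 uM final dopamine (EC100) defining full response. Beta-arrestin recruitment detected by chemiluminescent reagent, read after 1 h at ambient temperature.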
D2 PAM-1: Beta-Arrestin HTS for Positive Allosteric Modulators of the Human D2 Dopamine Receptor: Potentiators; potentiation, % (test concentration not listed); D(2) dopamine receptor (Homo sapiens), P14416; DiscoveRx D2 beta-arrestin cells, luminescence, 90 min; 100% = 57 uM dopamine signal; 360,000 compounds, 0.23% hits; in the data active = potentiation above about 50%; inconclusive = mostly about 30% to 49%
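PathHunter beta-arrestin assay in DiscoveRx D2 cells. Compounds were added with an EC20 of dopamine (50 nM final) for 90 min at 37 deg C. Luminescence was read 1 h after detection reagent, with 57 uM dopamine as the EC100 control.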
D2 ag-2: HTS Assay for Allosteric Agonists of the Human D2 Dopamine Receptor: Primary Screen for Agonists; HEK293 T-REx D2 cells, calcium flux agonist mode; activation, % at 2 µM; AID 485358, 2010; 340,000 compounds, 0.53% hits; D(2) dopamine receptor (Homo sapiens), P14416;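 active = activation over 3 SD above normal in the single-dose calcium agonist read, cut at about 30% in these data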
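In this primary screen, compounds producing a positive calcium signal within 180 s of addition to tetracycline-induced, force-coupled HEK293 Trex D2 cells are flagged; cells are dye-loaded with a no-wash calcium kit beforehand.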
D2 PAM-2: HTS Assay for Positive Allosteric Modulators of the Human D2 Dopamine Receptor: Primary Screen for Potentiators | D(2) dopamine receptor (Homo sapiens), P14416 | HEK293 T-REx D2, calcium flux, EC20 dopamine potentiation | potentiation, % at 10 µM | 340,000 compounds, 0.34% hits | AID 485347, 2010;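 active = potentiation over 3 SD above the plate norm, cut at about 30% in these data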
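Tetracycline-induced Hek293 Trex D2 cells, force-coupled to calcium, loaded with no-wash calcium dye. Compound added with 180 s kinetic read for agonism, then EC20 dopamine and a further 180 s read for potentiation.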
D2 antagonist: HTS Assay for Allosteric Antagonists of the Human D2 Dopamine Receptor: Primary Screen for Antagonists; 340,000 compounds, 2% hits; HEK293 TREx D2 cells, calcium flux, dopamine EC80; D(2) dopamine receptor (Homo sapiens), P14416; inhibition, % at 10 µM; in the data active = inhibition above about 30%; inactive = below that, where a call was filed
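Calcium flux kinetic readout in an inducible HEK293 TREx D2 line plated overnight at 30 C. After 180 s compound exposure, an EC80 dopamine challenge follows with another 180 s kinetic read to detect antagonism.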
Each line names hits and unclear results; the compound was inactive in the other large screens. In the library only some 2.4% were active in any assay of this set; here they are far more common.

CC(C)(C)n1nnnc1CN1CCN2CCCC2C1 (stereo not given)	D2 antagonist 37
COc1ccc(Cl)cc1CN1CCN(c2nc(C)cc(C)c2C#N)CC1	D2 antagonist 41
Cc1cc(-n2c(C)cc(C(=O)COc3ccc(F)c(F)c3)c2C)no1	D2 antagonist 30.0
Cc1nc(-c2ccc(Cl)cc2)sc1CCNC(=O)C(=O)Nc1ccc(F)cc1F	none (no result: D2 ag-1, D2 PAM-1, D2 antagonist)
COc1ccccc1C1NC(=O)c2n[nH]c(-c3cccs3)c21 (stereo not given)	none (no result: D2 ag-1, D2 PAM-1, D2 antagonist)
CCN1C(=O)CSc2ccc(C(=O)NCc3ccccc3OC)cc21	D2 PAM-2 33.8
CCN1CCN(c2ccc(S(=O)(=O)N3CCCCC3)cc2NC(=O)c2ccc([N+](=O)[O-])s2)CC1	D2 ag-1 inconclusive, D2 PAM-1 74.5
O=C1Nc2ccccc2CCc2ccccc21	D2 antagonist 36
CCN(CC)S(=O)(=O)c1ccc(NC(=O)[C@H](CCSC)N2Cc3ccccc3C2=O)cc1	none (no result: D2 ag-1, D2 PAM-1, D2 antagonist)
Cc1cc(=O)[nH]c(SCC(=O)NCC2CCCO2)n1 (stereo not given)	D2 antagonist 34
O=C(O)C1CCN(C(=O)COc2ccc3c4c(c(=O)oc3c2)CCC4)CC1	none
CC1CN(C(C)C)C(=S)NC1=O (stereo not given)	none (no result: D2 ag-2, D2 PAM-2, D2 antagonist)
CC(=O)c1ccc2noc(-c3ccccc3)c2c1	D2 ag-1 inconclusive, D2 PAM-1 inconclusive
COc1cc(C(=O)OCCn2c(=O)c3c(ncn3CCN(C)C)n(C)c2=O)cc(OC)c1OC	D2 antagonist 33.8
CCC(=O)c1ccccc1OCCN1CCN(Cc2ccccc2)CC1	D2 antagonist 110
CC/C(=N\NC(N)=O)c1ccc(OC)c(OC)c1	D2 antagonist 38.5
O=C(Nc1ccn(-c2ccccc2)n1)c1ccc(Cl)cc1	D2 antagonist 63
CC(C)CC(NC(N)=O)C(=O)NCc1ccccc1Cl (stereo not given)	D2 PAM-2 38
Cc1cc(NC(=O)Nc2ccc(F)cc2)no1	D2 PAM-2 40.1
Cc1c(NS(=O)(=O)c2ccccc2)cc(Cl)c(O)c1C	D2 ag-1 inconclusive, D2 PAM-1 61.9 (no result: D2 PAM-2)
O=C(N1CCOCC1)n1cnc2ccccc21	D2 PAM-2 51
Cc1cccc(OCC(=O)Nc2ccc3nc(Nc4cccc(Cl)c4)cc(C)c3c2)c1	none (no result: D2 ag-1, D2 PAM-1, D2 antagonist)
Cc1cc(=O)c2c(o1)C(=O)c1occc1C2=O	D2 ag-1 inconclusive, D2 PAM-1 52.2 (no result: D2 ag-2, D2 PAM-2, D2 antagonist)
COC(=O)C1(C(F)(F)F)N=C(C(F)(F)F)Nc2ccc(Cl)cc21 (stereo not given)	none (no result: D2 ag-2, D2 PAM-2, D2 antagonist)
CCOC(=O)N1CCN(Cc2cccs2)CC1	D2 ag-1 inconclusive, D2 ag-2 38.2
CSc1nnc2c3c4c(sc3nc(-n3nc(C)cc3C)n12)COC(C)(C)C4	D2 antagonist 48
Cc1cc(CN2CCN(c3ccccc3F)CC2)cs1	none (no result: D2 ag-1, D2 PAM-1, D2 ag-2, D2 antagonist)
C=CCn1c(-c2c(C)nc3cc(C)ccn23)n[nH]c1=S	D2 antagonist 35.6
O=C(CN1CCCCCC1)Nc1ccc(Br)cc1	D2 antagonist 77
CCOC(=O)/C=c1\s/c(=C\c2ccc3c(c2)OCCO3)c(=O)n1CC(=O)NCC1CCCO1 (stereo not given)	D2 antagonist 55
c1ccc(Cn2c[n+](Cc3ccccc3)cn2)cc1	D2 antagonist 43
COc1ccc(NC(=O)CSc2ncnc3sc(C)cc23)cc1	D2 antagonist 31.7
CC1CCN(CCc2nc3cc(NS(=O)(=O)c4ccc(F)cc4)ccc3n2C)CC1	D2 antagonist 36 (no result: D2 PAM-2)
CCC(C)NC(=O)C1CCN(S(=O)(=O)c2ccc3c(c2)CCCN3C(C)=O)CC1 (stereo not given)	none (no result: D2 ag-1, D2 PAM-1, D2 antagonist)
CCO/C=C1\SC(=S)N(c2ccc(Cl)cc2)C1=O	none
Nc1cc(Cl)ccc1C(=O)OCC(=O)NC1CCCCCCC1	D2 antagonist 35
Cc1nn(-c2ccc(Cl)cc2)c2nc(-c3cccnc3)cc(C(F)(F)F)c12	none (no result: D2 ag-1, D2 PAM-1, D2 antagonist)
CC1CCCN(C(=O)CSc2nnc(-c3ccc(S(=O)(=O)N4CCOCC4)cc3)n2C)C1 (stereo not given)	none
CC(Sc1nnc(-c2cccnc2)n1N)C(=O)N1CCOCC1 (stereo not given)	none
O=C(CN1CCc2cc3c(cc2C1)OCCCO3)Nc1c(F)cccc1F	D2 antagonist 41.5
CCSc1oc(-c2ccco2)nc1S(=O)(=O)c1ccc(C)cc1	D2 PAM-2 33.6
COc1ccc(CCNC(=O)c2cn(C)c3ccc(S(=O)(=O)N4CCOCC4)cc3c2=O)cc1OC	D2 antagonist 40
Cc1cc(O)c2c(c1)C(=O)c1cc(O)cc(O)c1C2=O	none (no result: D2 ag-2, D2 PAM-2, D2 antagonist)
CC(C)Cc1nnc(NS(=O)(=O)c2ccccc2)s1	none (no result: D2 ag-2, D2 PAM-2, D2 antagonist)
CC(C)C(C(=O)Nc1ccc2c(c1)OCCO2)N1C(=O)c2ccccc2C1=O (stereo not given)	none
CCc1c(C)c2ccc(O)c(CN3CCN(c4ccc(F)cc4)CC3)c2oc1=O	none (no result: D2 ag-1, D2 PAM-1, D2 antagonist)
COc1ccc(C(C)=O)cc1COC(=O)Cc1n[nH]c(=O)c2ccccc12	D2 antagonist 33
COc1ccccc1C(=O)Nc1cccc(C(=O)OCc2cc(=O)n3cc(C)sc3n2)c1	none (no result: D2 ag-1, D2 PAM-1, D2 antagonist)
O=S(=O)(/N=C(\c1ccccc1)N1CCOCC1)c1cccs1	none
COc1ccc(-c2nc(NC(=O)c3ccco3)sc2C)cc1	none (no result: D2 ag-2, D2 PAM-2, D2 antagonist)
COc1cc(SC)ccc1C(=O)Nc1ccc(S(=O)(=O)Nc2nccc(C)n2)cc1	none (no result: D2 ag-1, D2 PAM-1, D2 antagonist)
Cc1nn(Cc2ccccc2)c(C)c1/C=N/NC(=O)CNc1cccc(C(F)(F)F)c1	none
Cc1cccc2cc(CN(CC3CCCO3)C(=O)NC3CCCCC3)c(=O)[nH]c12 (stereo not given)	none
O=C(c1ccc(S(=O)(=O)Cc2cc(F)ccc2F)c([N+](=O)[O-])c1)N1CCOCC1	none (no result: D2 ag-2, D2 PAM-2, D2 antagonist)
Cc1nc2ccn(Cc3cccnc3)c(=O)c2cc1C(=O)Nc1ccc(OC(F)(F)F)cc1	none (no result: D2 ag-1, D2 PAM-1, D2 antagonist)
Cn1c(N)c(C(=O)/C=C/c2ccccc2)c(=O)[nH]c1=O	D2 antagonist 54
COc1cc2c(cc1OC)CN(C(=O)CN1C(=O)c3ccc([N+](=O)[O-])cc3C1=O)CC2	D2 PAM-1 59.8
CC(C)n1c2ccccc2c2nc3ccccc3nc21	D2 PAM-2 40
CCOC(=O)CN1C(=O)S/C(=C/c2ccc(OCc3ccc(C(=O)O)cc3)cc2)C1=O	none
